The record followed here is the supplement of paper PMC7726561.

The target in the assay is HLA-C*04:01. Briefly: thermal melting temperature (Tm) of peptide-HLA complex; higher = more thermostable pHLA complex. As for the experimental part: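 Endogenous HLA-C*04:01 ligands were detected in the thermostability assays of both the C1R-A*02:01 and C1R-B*07:02 lines. Lysates were heated 10 min at 37-73 °C and pHLA immunoprecipitated with W6/32. Peptides were quantified by DIA-MS and Tm was taken from a logistic sigmoid fit.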

SYDLANRDF: the thermal melting temperature is 58.3 °C (C1R-A*02:01) and 57.8 °C (C1R-B*07:02).
On to GGSFDVADRMF, for which the thermal melting temperature by setting is: (C1R-A*02:01) 53.1 °C; (C1R-B*07:02) 53.2 °C.
For FLDLTEQEF, the thermal melting temperature by setting is: (C1R-A*02:01) 59.8 °C; (C1R-B*07:02) 60.6 °C.
The corresponding values for QYDEAVAQF are 56.7 °C and 59.2 °C.
LYDLVTEKM: the thermal melting temperature runs as follows: (C1R-A*02:01) 56.2 °C; (C1R-B*07:02) 60.7 °C.
With YFDDLKGEM, the thermal melting temperature came to 57.9 °C (C1R-A*02:01) and 59.4 °C (C1R-B*07:02).
With VFDEAIRAVL, the thermal melting temperature was 60.2 °C (C1R-A*02:01) and 58.8 °C (C1R-B*07:02).
For IYDEAISSF, the thermal melting temperature (C1R-A*02:01) was determined as 58.9 °C and the thermal melting temperature (C1R-B*07:02) is 62.7 °C.
Consider NYDEHISNF, for which the thermal melting temperature is 44.8 °C (C1R-A*02:01) and 48.9 °C (C1R-B*07:02).
Take SFDAHLTEL: the thermal melting temperature by setting is: (C1R-A*02:01) 53 °C; (C1R-B*07:02) 52.9 °C.
In the case of FWDGKIVLV, the thermal melting temperature by setting is: (C1R-A*02:01) 62.5 °C; (C1R-B*07:02) 60.7 °C.
As to AFDASRTSF, the thermal melting temperature by setting is: (C1R-A*02:01) 52.4 °C; (C1R-B*07:02) 52.8 °C.
For the sequence TYDYAKTIL, the thermal melting temperature by setting is: (C1R-A*02:01) 49 °C; (C1R-B*07:02) 46.9 °C.
For IFDQSGTYL, in that order: 53.4 °C and 56.4 °C.
As for IFDRVLTEL, the thermal melting temperature runs as follows: (C1R-A*02:01) 51.3 °C; (C1R-B*07:02) 54.7 °C.
In the case of IYDEVVKL, the thermal melting temperature reads like this: (C1R-A*02:01) 54.3 °C; (C1R-B*07:02) 51.6 °C.
As for TFDLTVVSY, the thermal melting temperature by setting is: (C1R-A*02:01) 53.5 °C; (C1R-B*07:02) 61.8 °C.
For VYDPSLKTLL, the thermal melting temperature is 52.3 °C (C1R-A*02:01) and 52.4 °C (C1R-B*07:02).
The corresponding values for NFDDIKNGL are 52.1 °C and 50.4 °C.
With FFDTNTSVL, the thermal melting temperature (C1R-A*02:01) turned out to be 55.5 °C and the thermal melting temperature (C1R-B*07:02) was 59.4 °C.
On to SFDEIHQLF, for which the thermal melting temperature by setting is: (C1R-A*02:01) 47.8 °C; (C1R-B*07:02) 52 °C.
For VFDKTLAEL, the thermal melting temperature amounted to 58.9 °C (C1R-A*02:01) and 59.1 °C (C1R-B*07:02).
Sequence TFDVSILTI gave a thermal melting temperature (C1R-A*02:01) of 44.9 °C and a thermal melting temperature (C1R-B*07:02) of 47.2 °C.
The corresponding values for RFDESMQVF are 55.9 °C and 58.5 °C.
The corresponding values for YFPELIANF are 45.6 °C and 45.3 °C.
Consider DFDMTLSRF, for which the thermal melting temperature (C1R-A*02:01) was determined as 52.8 °C and the thermal melting temperature (C1R-B*07:02) turned out to be 54.5 °C.
For VFDVTAPNTF, in that order: 56.1 °C and 61.1 °C.
For MPDDLLTTL, in that order: 53.1 °C and 63.4 °C.
As to SFDETVTHF, the thermal melting temperature is 58.6 °C (C1R-A*02:01) and 59.8 °C (C1R-B*07:02).
Consider FLPEAPAEL, for which the thermal melting temperature runs as follows: (C1R-A*02:01) 54.1 °C; (C1R-B*07:02) 55.9 °C.
The corresponding values for VFDTAIAHL are 59 °C and 58.7 °C.
For SFEEKPVYI, the thermal melting temperature was 56.8 °C (C1R-A*02:01) and 55.5 °C (C1R-B*07:02).
Consider NFDNILNSF, for which the thermal melting temperature reads like this: (C1R-A*02:01) 56.8 °C; (C1R-B*07:02) 58.7 °C.
On to IFDGNVAHI, for which the thermal melting temperature was determined as 59.7 °C (C1R-A*02:01) and 59 °C (C1R-B*07:02).
The corresponding values for HFDLSVIEL are 57.1 °C and 60.5 °C.
As for FFEEFGKL, the thermal melting temperature (C1R-A*02:01) came out at 44.3 °C and the thermal melting temperature (C1R-B*07:02) turned out to be 46.5 °C.
For LYDEAIRHF, the thermal melting temperature (C1R-A*02:01) came to 56.5 °C and the thermal melting temperature (C1R-B*07:02) was found to be 60 °C.
For AFDLSQVLF, in that order: 56.1 °C and 56.5 °C.
FFDPSLLHL: the thermal melting temperature reads like this: (C1R-A*02:01) 55.4 °C; (C1R-B*07:02) 55.8 °C.
The corresponding values for VLDDKDYFL are 57 °C and 42.4 °C.
For the sequence FYEPQKGSIYL, the thermal melting temperature (C1R-A*02:01) is 60.5 °C and the thermal melting temperature (C1R-B*07:02) was 62.1 °C.
Turning to LFDDKAVEI, the thermal melting temperature (C1R-A*02:01) came out at 57.2 °C and the thermal melting temperature (C1R-B*07:02) is 57.2 °C.
Consider RFEDSPSYV, for which the thermal melting temperature (C1R-A*02:01) is 54.4 °C and the thermal melting temperature (C1R-B*07:02) came to 52.3 °C.
As to SWDIVVQRV, the thermal melting temperature stood at 46.9 °C (C1R-A*02:01) and 49 °C (C1R-B*07:02).
As for FFDSQGQVLL, the thermal melting temperature runs as follows: (C1R-A*02:01) 51 °C; (C1R-B*07:02) 53.6 °C.
Consider TFDVSPKAV, for which the thermal melting temperature amounted to 41.9 °C (C1R-A*02:01) and 48.1 °C (C1R-B*07:02).
As for VFDPIGHF, the thermal melting temperature reads like this: (C1R-A*02:01) 59.3 °C; (C1R-B*07:02) 58.8 °C.
